These results are taken from PubChem BioAssay.

Assay [1] in a line: viability loss in pontine glioma line – cell-based, JHH-DIPG-1, MIPE4.0, CellTiter-Glo, qHTS, dose response (AID 1347062; cut-off not given, nearly all actives have AC50 up to about 27 µM;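 as to AC50: cells exposed to compound for two days before readout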). Particulars: JHH-DIPG-1 viability, CellTiter-Glo ATP luminescence.
A short description of assay [2]: viability loss in pontine glioma line – cell-based, SU-DIPG-IV, MIPE4.0, CellTiter-Glo, qHTS, dose response (AID 1347063; cut-off not given, nearly all actives have AC50 up to about 30 µM;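 also: compound exposure lasted 48 hours before the viability readout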). Particulars: CellTiter-Glo ATP luminescence.
Assay [3] in a line: viability loss in pontine glioma line – cell-based, SU-DIPG-XIII, MIPE5.0, CellTiter-Glo, qHTS, dose response (AID 1347064; cut-off not given, nearly all actives have AC50 up to about 23 µM;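 as to AC50: cells exposed to compound for 48 hours before the viability read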). Particulars: CellTiter-Glo ATP luminescence. (Cellular ATP, detected with luciferase, serves as a proxy for viable cell number.)
Assay [4] can be described thus: viability loss in pontine glioma line – cell-based, SU-DIPG-XXV, MIPE5.0, CellTiter-Glo, qHTS, dose response (AID 1347065; cut-off not given, nearly all actives have AC50 up to about 26 µM;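 also: cells exposed to compound for 48 hours before ATP readout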). As to conditions: CellTiter-Glo ATP luminescence.
A short description of assay [5]: growth inhibition of DIPG cells – cell-based, MIPE4.0 library, CellTiter-Glo luminescence, qHTS (AID 1347066; cut-off not given, nearly all actives have AC50 up to about 30 µM;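 also: cells exposed to compound for 48 hours before readout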). As to conditions: SU-DIPG-VI viability, CellTiter-Glo ATP luminescence.
Assay [6] can be described thus: JHH-DIPG-1 glioma cell viability, MIPE5.0 library, CellTiter-Glo luminescence, qHTS (AID 1347067; cut-off not given, nearly all actives have AC50 up to about 26 µM;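 also: cells exposed to compound for 48 hours before readout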). As to conditions: JHH-DIPG-1 glioma viability, CellTiter-Glo ATP luminescence.
Assay [7] is described as follows: growth inhibition of DIPG cells – cell-based, MIPE5.0 library, qHTS (AID 1347068; cut-off not given, nearly all actives have IC50 up to about 30 µM). Particulars: SU-DIPG-XXV viability. (In qHTS, concentration-response curves come from the screen itself.)
The nature of assay [8]: viability loss with induced miR-34 in A549 – imaging, A549 dox-inducible miR-34, nuclei and caspase counts, primary screen (AID 1347080;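 active = compounds whose cell count with miR-34 switched on is under 0.7 times the count with it off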). Particulars: A549 miR-34 inducible, Hoechst nuclei count, 48 h.
Assay [9] in a line: compounds altering HSF1 focus formation in cells – imaging, Selleck Cancer Library (AID 1347162; in the data active = plate-normalised HSF1 focus index below about 0.46). As to conditions: human cells, HSF1 nuclear foci imaging, at 10 µM; SSMD: measured here: HSF1 foci SSMD mean; cell count: measured here: cell number; plate-normalised HSF1 focus index: stronger effect = lower value.
Assay [10] is described as follows: MELAS cybrid and Rieske KO viability enhancers – cell-based, MELAS cybrids, Rieske KO mouse fibroblasts, CellTiter-Glo, primary screen (AID 1508586;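 active = mean z-score across replicates of 1.96 or higher in either the MELAS or the Rieske mutant cell line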;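 also: z relative to plate mean and SD of compound and empty wells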). Particulars: low glucose.
Assay [11] in a line: drug combination growth inhibition, ovarian cancer – cell-based, oncology-focused library, rucaparib conditional, profiling panel (AID 1508598). As to conditions: patient-derived ovarian cancer cells, CellTiter-Glo viability, 144 h, stronger effect = lower value.
Setting [12] is: stronger effect = lower value, cell number ratio, induced over uninduced.
The mark [13] stands for this setting: measured here: relative caspase fold change +Dox/-Dox.
The mark [14] stands for this setting: measured here: total cells with miR-34 induction, stronger effect = lower value.
Setting [15] is: measured here: total cells without miR-34 induction.

The structures appear in SMILES notation. Inconclusive results are not listed. Activity calls are given as the source filed them.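 The calls were made as follows, unless noted: active = normalized viability below 100% at a tested concentration; inactive = the rest.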

For `CC1(O)CC(c2nc(-c3ccc4ccc(-c5ccccc5)nc4c3)c3c(N)nccn23)C1` (stereo not drawn), the AC50 in [1] is 1.48 µM (active); in assay [2], 14.8 µM (active); in assay [3], 0.59 µM (active); in [4], 0.332 µM (active); in assay [5], 0.332 µM (active); in assay [6], 11.8 µM (active). Further, in [7], the compound was called inactive. Moreover, the fold change was 1.03 (inactive) in assay [8] (setting [12]) and 0.898 in assay [8] (setting [13]). The cell count in assay [8] (setting [14]) is 2240; in assay [8] (setting [15]), 2180; in assay [9] it was 6580. Besides, the SSMD in assay [9] came out at 1.94. The plate-normalised HSF1 focus index in assay [9] was 1.1 (inactive). Also, the z-score in assay [10] (MELAS cybrid survival, CellTiter-Glo 48 h, stronger effect = higher value) was -0.422 (inactive); in assay [10] (Rieske KO mouse fibroblast survival, CellTiter-Glo 72 h), 0.283. Further, the viability in [11] (at 0.000305 µM, OCI-C5x cells, with rucaparib 10 µM, 100% = cells with rucaparib alone) is 114% (inactive); in assay [11] (at 0.000305 µM, OCI-C5x cells, without rucaparib), 139% (inactive); in assay [11] (at 0.000305 µM, OCI-P5x cells, with rucaparib 20 µM, 100% = cells with rucaparib alone), 109% (inactive); in assay [11] (at 0.000305 µM, OCI-P5x cells, without rucaparib) it was 106% (inactive); in assay [11] (at 0.00122 µM, OCI-C5x cells, with rucaparib 10 µM, 100% = cells with rucaparib alone), 121% (inactive); in assay [11] (at 0.00122 µM, OCI-C5x cells, without rucaparib), 130% (inactive). Besides, the viability was 104% (inactive) in assay [11] (at 0.00122 µM, OCI-P5x cells, with rucaparib 20 µM, 100% = cells with rucaparib alone); 104% (inactive) in [11] (at 0.00122 µM, OCI-P5x cells, without rucaparib); 111% (inactive) in assay [11] (at 0.00488 µM, OCI-C5x cells, with rucaparib 10 µM, 100% = cells with rucaparib alone); 124% (inactive) in assay [11] (at 0.00488 µM, OCI-C5x cells, without rucaparib); 99.9% (active) in assay [11] (at 0.00488 µM, OCI-P5x cells, with rucaparib 20 µM, 100% = cells with rucaparib alone); 105% (inactive) in [11] (at 0.00488 µM, OCI-P5x cells, without rucaparib). Further, the viability in assay [11] (at 0.0195 µM, OCI-C5x cells, with rucaparib 10 µM, 100% = cells with rucaparib alone) is 115% (inactive); in assay [11] (at 0.0195 µM, OCI-C5x cells, without rucaparib), 127% (inactive); in assay [11] (at 0.0195 µM, OCI-P5x cells, with rucaparib 20 µM, 100% = cells with rucaparib alone), 104% (inactive); in assay [11] (at 0.0195 µM, OCI-P5x cells, without rucaparib), 106% (inactive); in assay [11] (at 0.0781 µM, OCI-C5x cells, with rucaparib 10 µM, 100% = cells with rucaparib alone) it was 114% (inactive); in [11] (at 0.0781 µM, OCI-C5x cells, without rucaparib), 133% (inactive). The viability in [11] (at 0.0781 µM, OCI-P5x cells, with rucaparib 20 µM, 100% = cells with rucaparib alone) was 101% (inactive); in [11] (at 0.0781 µM, OCI-P5x cells, without rucaparib), 113% (inactive); in assay [11] (at 0.313 µM, OCI-C5x cells, with rucaparib 10 µM, 100% = cells with rucaparib alone) it was 133% (inactive); in [11] (at 0.313 µM, OCI-C5x cells, without rucaparib) it was 57.9% (active); in [11] (at 0.313 µM, OCI-P5x cells, with rucaparib 20 µM, 100% = cells with rucaparib alone), 88.6% (active); in assay [11] (at 0.313 µM, OCI-P5x cells, without rucaparib), 96% (active). The viability in assay [11] (at 1.25 µM, OCI-C5x cells, with rucaparib 10 µM, 100% = cells with rucaparib alone) was 145% (inactive); in [11] (at 1.25 µM, OCI-C5x cells, without rucaparib), 134% (inactive); in [11] (at 1.25 µM, OCI-P5x cells, with rucaparib 20 µM, 100% = cells with rucaparib alone) it was 41.3% (active); in assay [11] (at 1.25 µM, OCI-P5x cells, without rucaparib), 66.2% (active); in assay [11] (at 5 µM, OCI-C5x cells, with rucaparib 10 µM, 100% = cells with rucaparib alone) it was 168% (inactive); in assay [11] (at 5 µM, OCI-C5x cells, without rucaparib), 153% (inactive). Besides, the viability in [11] (at 5 µM, OCI-P5x cells, with rucaparib 20 µM, 100% = cells with rucaparib alone) is 7.72% (active); in assay [11] (at 5 µM, OCI-P5x cells, without rucaparib), 32.8% (active).

For the compound `COc1cc(C(=O)NC2CCN(C)CC2)ccc1Nc1ncc2c(n1)N(C1CCCC1)CCC(=O)N2C(C)C`, the half-maximal activity concentration (AC50) is 16.6 µM (active) in [1], 7.43 µM (active) in assay [2], 23.5 µM (active) in assay [4] and 23.5 µM (active) in assay [6]. For the same compound, the result in [7] was inactive.

Consider `Cc1cccc(-c2nn(C(=S)Nc3ccccc3)cc2-c2ccnc3ccccc23)n1`, for which the outcome in [1], in assay [2], in assay [3], in assay [4], in assay [5] and in assay [6] was inactive. In assay [7], the compound was called inactive.

On to `CO[C@H]1C[C@@H]2CC[C@@H](C)[C@@](O)(O2)C(=O)C(=O)N2CCCC[C@H]2C(=O)O[C@H]([C@@H](C)C[C@@H]2CC[C@@H](O)[C@H](OC)C2)CC(=O)[C@H](C)/C=C(\C)[C@@H](O)[C@@H](OC)C(=O)[C@H](C)C[C@H](C)/C=C/C=C/C=C/1C`, for which the AC50 in assay [1] is 20.9 µM (active); in assay [2], 20.9 µM (active); in assay [4], 16.6 µM (active); in assay [6], 23.5 µM (active). For the same compound, the fold change is 0.999 (inactive) in assay [8] (setting [12]) and 1.23 in assay [8] (setting [13]). For the same compound, the cell count was found to be 3690 in [8] (setting [14]) and 3700 in [8] (setting [15]).

The term AC50 denotes the concentration at which the activity in the assay is half-maximal. Broadly, the viability is a read-out of living cells in per cent, often relative to untreated cells.
